# PubChem BioAssay (NCI)
# The panel holds about 83,000 compounds, 20% with a hit somewhere; the sample as a whole holds those more often.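 Cell lines were cultured in 96-well plates, exposed to a single compound concentration, and assessed for percent growth 48 hours later.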 The source made the active and inactive calls. How the source made its calls: active means growth percent below 10; inactive means the rest.
# Tested on: HL-60(TB) leukemia
# Experiment: NCI-60 one-dose screen, 48 h (100 = growth as untreated, 0 = no growth, -100 = all killed)
# Settings: 10 µM unless noted
row,Structure (SMILES),growth
1,CCCCCCCCCCCCCCCCNC(=S)N/N=C/c1ccc(O)cc1O,49.9% (inactive)
2,CS(=O)(=O)Nc1cc(-c2ccc3ncnc(Nc4c(Cl)ccc5c4OCO5)c3c2)cnc1Cl,-4.02% (active)
3,COc1ccc(-c2nsc3c2NC(=O)CC3c2ccc3c(c2)OCCO3)cc1 (centres undefined),13% (inactive)
4,CC[Si](CC)(CC)OC1[C@@H](O[Si](CC)(CC)CC)[C@@H](CNC(=O)NC)O[C@H]1n1cnc2c(NC(=O)Nc3ccccc3)ncnc21 (some centres undefined),-39.6% (active)
5,O=C(c1ccccc1)C(O)C(Br)(CBr)c1ccccc1 (centres undefined),65.4% (inactive)
6,CN1CCN(c2ccc(C(=O)Nc3cccc(C#Cc4cccc5[nH]nc(N)c45)c3)cc2C(F)(F)F)CC1,-36.1% (active)
7,CC(=O)/C(=C/c1ccc(-c2ccccc2)cc1)C(=O)c1ccccc1,56.3% (inactive)
8,Cc1nc2sc(C(=O)Nc3cccc(Cl)c3C)c(N)c2cc1C(=O)c1ccccc1,5.28% (active)
9,C/C(=N\NC(=O)c1sc(=S)n(C)c1N)c1cc2ccccc2o1,26.6% (inactive)
10,CCCCN(CCCC)CCCO,95.5% (inactive)
11,COc1ccc(-c2cc(C(=O)N=Nc3c(O)[nH]c4ccccc34)no2)cc1,91.8% (inactive)
12,O=C(c1ccccc1)C1OC1c1ccc([N+](=O)[O-])cc1 (centres undefined),61.6% (inactive)
13,COc1cccc(-c2nc3occn3c2-c2ccnc(NCCCNS(=O)(=O)c3cccc(F)c3)n2)c1,112% (inactive)
14,O=C1C=CC(=O)N1c1cccc(N2C(=O)C=CC2=O)c1,97.9% (inactive)
